According to PubChem BioAssay (NCATS):
Inconclusive results are not listed. Activity calls are given as the source filed them. The call rests on the fitted dose curve; in most records, active means well fitted inhibition curve with a large enough effect; inconclusive means small, poorly fitted or top-dose-only effect; inactive means flat fitted curve, though single readings scatter.

target: Calcium and integrin-binding protein 1 (Homo sapiens) (UniProt Q99828); experiment: Primary qHTS for Identification of Calcium Integrin Binding Protein 1 (CIB1) Competitor (AID 1508620); settings: CIB1-GST / FITC-alphaIIb peptide fluorescence polarization; series mostly up to 114 µM; activity change, negative = inhibition: at the top concentration; further: top concentration of the series differs between compounds
Summary of the method: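 Fluorescence polarization competition: GST-tagged CIB1 (1 uM final) preincubated with compound 15 min at room temperature, then FITC-labelled alphaIIb peptide (100 nM final) added. After 15 min at room temperature, polarization read at Ex 480/Em 540.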
On the % scale 0 is the no-effect control and ±100 the full control effect.

Sequence of Calcium and integrin-binding protein 1 (Homo sapiens) (Q99828 whole entry, looked up): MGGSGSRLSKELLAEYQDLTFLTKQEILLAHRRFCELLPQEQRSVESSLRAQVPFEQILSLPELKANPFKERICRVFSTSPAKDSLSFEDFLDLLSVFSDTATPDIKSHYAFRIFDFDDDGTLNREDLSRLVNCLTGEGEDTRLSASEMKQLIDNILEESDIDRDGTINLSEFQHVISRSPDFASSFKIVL

| SMILES | activity change, negative = inhibition |
| --- | --- |
| CCC(C)C(=O)O[C@H]1[C@H](O)[C@@]2(COC(C)=O)C(CC1(C)C)C1=CCC3[C@@]4(C)CC[C@H](O[C@@H]5O[C@H](C(=O)O)[C@@H](O)[C@H](O)[C@H]5O)[C@@](C)(CO)C4CC[C@@]3(C)[C@]1(C)C[C@@H]2O (some centres not stated) | -5.06% [at 30.2 µM] (inactive) |
| CCCCOc1ccc(S(=O)(=O)n2c(C)nc3ccccc32)cc1 | -1.67% [at 57.7 µM] (inactive) |
| CC(C)=CCCC1(C)C2CCC1(C)C(O)C2 (configuration not stated) | 3.96% (inactive) |
| C/C=C(\C)C(=O)OC1C(C)C2(O)C(C=C(CO)CC3(O)C(=O)C(C)=CC32)C2C(C)(C)C12OC(=O)C(C)C (configuration not stated) | 0.04% [at 57.7 µM] (inactive) |
| CC(C)c1c(O)ccc2c1CC[C@H]1C(C)(C)CCC[C@]21C | 4.95% (inactive) |
| COc1cc(/C=C2\CC[C@H]3COC[C@@H](c4cc(F)c(F)c(F)c4)N3C2=O)ccc1-n1cnc(C)c1 | 3.96% (inactive) |
| COc1cc(C(N)=O)nc(-c2ccccn2)c1O | -19.2% (inactive) |
